High-throughput results as filed in PubChem.
The entries come from a sample that favours hits as a whole.
BL2 CD40 inh – inhibitors of CD40-induced NF-kB signaling, primary screen, BL2 cells, luciferase reporter, single point. CD40L-induced, 4 h. inhibition, % at 10 µM. 83,000 tested, 0.94% active. AID 1053188, 2014;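 active means mean inhibition of at least 50% with a set share of replicates also reaching that level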;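 further: 0% = neutral control wells and 100% = IKK inhibitor VII at 50 µM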
* = called active by the depositor; [ ] = another dose, or the depositor's remark.

SMILES | BL2 CD40 inh
CNC(=O)C[C@H]1CC[C@@H]2[C@@H](COc3ccc(NS(=O)(=O)c4ccc(F)cc4)cc3C(=O)N2C)O1 | -2.9[25 µM]
COc1cccc(NC(=O)N(C)C[C@@H]2OCc3ccccc3-c3c(n(C)c4ccccc34)C(=O)N([C@H](C)CO)C[C@H]2C)c1 | -2.3
COc1cccc(Nc2nc(C(N)COCc3ccccc3)cs2)n1 (stereo not drawn) | 5.6
COc1ccc(Cl)cc1N(C(C)C(=O)O)S(C)(=O)=O (stereo not drawn) | -1.2
COc1ccc(NC(=O)Nc2ccc3c(c2)C(=O)N([C@@H](C)CO)C[C@@H](C)[C@H](CN(C)Cc2ccc(C(F)(F)F)cc2)OCCCC[C@@H](C)O3)cc1 | 6.8
C[C@H](CO)N1C[C@H](C)[C@H](CN(C)Cc2cccc3c2OCCCO3)OCc2cn(nn2)CCCC1=O | 7.1[25 µM]
COc1ccc(S(=O)(=O)Nc2ccc3c(c2)C(=O)N([C@H](C)CO)C[C@H](C)[C@H](CN(C)Cc2ccc(C(F)(F)F)cc2)OCCCC[C@H](C)O3)cc1 | 37.1[25 µM]
CCc1ccc2oc(-c3ccc(OC)cc3)cc(=Nc3c(C)n(C)n(-c4ccccc4)c3=O)c2c1 | 50.0*
CC1OC(CC(=O)O)CC2=C1C(=O)c1c(O)cccc1C2=O (stereo not drawn) | 103.7*
C[C@@H]1CN([C@H](C)CO)C(=O)Cc2cc(NC(=O)Cc3cn(C)c4ccccc34)ccc2O[C@H]1CN(C)Cc1ccc(C(F)(F)F)cc1 | 71.9*[25 µM]
COc1ccccc1C(=O)COC(=O)c1cccs1 | -58.4
CC(=O)N(C)C[C@H]1Oc2c(N)cccc2C(=O)N(C)C[C@@H]1C | 0.8
CN(C)C(=O)C[C@@H]1CC[C@H]2[C@H](COc3ccc(NC(=O)C4CCC4)cc3C(=O)N2C)O1 | 4.3
C[C@@H]1CCCCO[C@H](CN(C)C(=O)c2ccncc2)[C@@H](C)CN([C@@H](C)CO)C(=O)c2cc(NC(=O)CCC(F)(F)F)ccc2O1 | -15.3[25 µM]
CNC[C@@H]1Oc2ccc(N(C)C)cc2C(=O)N(C)C[C@@H]1C | -4.6
N#Cc1cccc(-c2ccc(C3[C@@H]4CN(S(=O)(=O)c5ccccc5F)C[C@H]3N4)cc2)c1 (stereo partly drawn) | 2.1
CCCCC(=O)Nc1ccc(Cl)cc1F | -10.9
O=[N+]([O-])c1ccc(Sc2ccccn2)nc1 | -12.5
CN1CCN(C(=O)[C@@H]2[C@@H](CO)[C@@H]3Cn4c(cccc4=O)[C@H]2N3Cc2ccncc2)CC1 | 1.7[25 µM]
Cc1c(C(=O)OCCOc2ccccc2)[nH]c2c1C(=O)CCC2 | 65.5*
CO[C@H]1CN(C)C(=O)c2ccc(NS(=O)(=O)c3c(C)noc3C)cc2OC[C@H](C)NC[C@@H]1C | -4.5[25 µM]
C1CCC(C(CC2CCCCN2)C2CCCCC2)CC1 (stereo not drawn) | 77.7*
O=C(O)c1ccccc1O | 4.0
CCOC(=O)c1c(-c2ccc(C)o2)csc1NC(=O)COC(=O)c1cccs1 | 80.4*
O=C(Nc1ccccc1F)N1CCCCN2[C@@H](CO)[C@H](c3ccc(C#Cc4ccccc4)cc3)[C@@H]2C1 | -4.2
SMILES | BL2 CD40 inh
CCCNC(=O)[C@H]1[C@H](CO)[C@H]2Cn3c(ccc(-c4cccc(OC)c4)c3=O)[C@H]2N1Cc1nccs1 | -8.8[25 µM]
CN1C(=O)c2cc(NC(=O)C3CC3)ccc2OC[C@H]2O[C@@H](CC(=O)O)CC[C@H]21 | -8.3
O=C(CN1C(=O)C2CCCCC2C1=O)Nc1nc2ccc(F)cc2s1 (stereo not drawn) | -5.4
CNC[C@H]1OCc2ccccc2-c2c(n(C)c3ccccc23)C(=O)N([C@H](C)CO)C[C@@H]1C | -3.3
CCCNC(=O)C[C@H]1C[C@H]2c3cc(NC(=O)COC)ccc3O[C@H]2[C@@H](CO)O1 | 4.1[25 µM]
O=C(CCNC(=O)c1ccccc1Cl)Nc1nc2ccccc2[nH]1 | -11.1
Cc1ccccc1S(=O)(=O)N1[C@@H](C#N)[C@@H](c2ccc(C#CC3CCCCC3)cc2)[C@@H]1CO | -9.5
C[C@H]1CN(C)C(=O)c2cccnc2O[C@H]1CN(C)C | 15.7
COc1ccc(S(=O)(=O)Nc2ccc3c(c2)C(=O)N([C@@H](C)CO)C[C@H](C)[C@H](CN(C)Cc2ccncc2)OCCCC[C@H](C)O3)cc1 | 2.8
O=c1cc(-c2ccc(O)cc2)oc2ccc3ccccc3c12 | 101.7*
C/C=C/c1ccc([C@H]2[C@@H](C#N)N(c3ncc(CC)s3)[C@@H]2CO)cc1 | -0.2[25 µM]
COCCCNC(=O)c1ccc([N+](=O)[O-])c(Cl)c1 | 20.7
C[C@@H]1CN([C@@H](C)CO)C(=O)c2c(c3ccccc3n2C)-c2ccccc2CO[C@@H]1CN(C)S(=O)(=O)c1ccc([N+](=O)[O-])cc1 | 30.9[25 µM]
C[C@H]1CN([C@@H](C)CO)C(=O)c2cccc(NS(=O)(=O)c3cn(C)cn3)c2O[C@@H]1CN(C)Cc1ccc(Oc2ccccc2)cc1 | 5.5[25 µM]
C[C@@H]1CN([C@@H](C)CO)C(=O)c2cc(NC(=O)Cc3cn(C)c4ccccc34)ccc2O[C@@H]1CN(C)Cc1ccc2c(c1)OCO2 | 5.3[25 µM]
CC(=O)N(C)c1ccc(NS(=O)(=O)Cc2ccccc2)cc1 | 7.7
Brc1cn2ccnc2c(N2CCOCC2)n1 | -5.2
COc1ccc2oc(-c3ccncc3)cc(=O)c2c1 | -48.8
Cc1ccc(S(=O)(=O)c2c(C)cc(C)nc2N2CCCCC2)cc1 | 12.8
C[C@H](CO)N1C[C@H](C)[C@H](CN(C)Cc2ccc(Oc3ccccc3)cc2)OCc2ccccc2-c2ccccc2C1=O | 57.2*[25 µM]
CCOC(=O)CN(c1ccccn1)S(=O)(=O)c1ccccc1 | 3.2
N#C[C@H]1[C@H](c2ccc(C#CC3CCCCC3)cc2)[C@H](CO)N1C(=O)Nc1ccc(F)cc1 | 51.3*[25 µM]
C[C@H]1CN(C)C(=O)c2cc([N+](=O)[O-])ccc2O[C@H]1CN(C)C(=O)OC(C)(C)C | -2.0
